In the library only some 4% were active in any assay of this set; here they are far more common.
Glioma ERSR ind – qHTS for Inducers of the Endoplasmic Reticulum Stress Response (ERSR) in Human Glioma: qHTS; U87-MG GRP78 promoter luciferase reporter, 16 h; Potency, µM, for inactives: at the highest dose activation, most hits filed as activators; hit rate 0.02% among 420,000; AID 602332, 2012; active means well fitted activation curve with a large enough effect; further: potency means the concentration at half of the fitted maximal effect; series mostly up to about 76 µM; % of control where 0% means no effect; nearly all actives have a fitted effect of over 35% in size
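Stably transfected U87-MG human glioma cells carrying a GRP78-based luminescent sensor were seeded at 1000 cells/well, pin-dosed with compounds and incubated 16 h. Luciferase reagent was then added, and end-point luminescence was read after 10 min at room temperature.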
D1 ag – Allosteric Agonists of the Human D1 Dopamine Receptor: qHTS; D(1A) dopamine receptor (Homo sapiens), P21728; HEK293 T-REx D1 cells, calcium flux, agonist mode; activation, % at 2 µM; hit rate 1% among 360,000; AID 504660, 2011; further: 0% is about no effect
Target sequence (P21728 whole entry, looked up): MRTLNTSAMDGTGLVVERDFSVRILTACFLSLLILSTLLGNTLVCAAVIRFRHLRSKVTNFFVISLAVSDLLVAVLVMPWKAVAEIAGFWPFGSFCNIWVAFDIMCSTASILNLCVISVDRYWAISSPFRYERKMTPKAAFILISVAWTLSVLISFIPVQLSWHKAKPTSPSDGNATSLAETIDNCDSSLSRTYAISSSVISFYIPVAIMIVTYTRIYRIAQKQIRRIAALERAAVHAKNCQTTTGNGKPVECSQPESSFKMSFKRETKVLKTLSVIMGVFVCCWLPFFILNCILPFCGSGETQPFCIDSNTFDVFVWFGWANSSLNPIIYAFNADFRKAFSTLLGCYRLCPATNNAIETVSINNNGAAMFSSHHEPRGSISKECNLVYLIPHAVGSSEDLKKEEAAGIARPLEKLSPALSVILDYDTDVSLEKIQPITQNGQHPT
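Tetracycline-induced HEK293 TREx D1 cells, force-coupled to calcium signalling, were dye-loaded with a no-wash calcium kit. Compound was pin-added after a 10 s baseline. Fluorescence was read kinetically at 1 cycle/s for 180 s, with calcium rises flagged as agonism.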
TRHR enhancer – qHTS for Small Molecule Agonists and Allosteric Enhancers of Human TRH Receptor: Primary Screen for Enhancers | Thyrotropin-releasing hormone receptor (Homo sapiens), P34981 | enhancement, % at 2 µM | TRHR cells, fluo-8 calcium fluorescence, EC20 TRH enhancement | hit rate 0.66% among 360,000; in the data active means enhancement above about 30%; further: 0% is about no effect
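Enhancer read-out: after compound pinning and an initial kinetic agonist-mode read, an EC20 of TRH (10 nM final) was injected and fluo-8 calcium signal (Ex 480/Em 530) followed at 1 s/cycle for 100 cycles in TRHR-expressing cells.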
TRHR agonist – qHTS for Small Molecule Agonists and Allosteric Enhancers of Human TRH Receptor: Primary Screen for Agonists; TRHR cells, calcium flux fluo-8, FDSS agonist mode; AID 493084, 2011; activation, % at 2 µM; Thyrotropin-releasing hormone receptor (Homo sapiens), P34981; hit rate 0.18% among 360,000; further: 0% is about no effect
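Steps: seed TRHR cells overnight; add fluo-8 no-wash Ca dye, RT 30 min–1.5 h; record 10 s baseline; pin-transfer compounds; monitor fluorescence 1 cycle/s for the agonist window. Calcium increases flag candidate agonists.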
D1 PAM – Potentiators of Human D1 Dopamine Receptor: qHTS; potentiation, % at 10 µM; HEK293 TREx D1 cells, calcium flux, dopamine EC20 potentiation; hit rate 0.036% among 360,000; D(1A) dopamine receptor (Homo sapiens), P21728; in the data active means potentiation above about 30%; further: 0% is about no effect
D1 antag – Antagonist of Human D 1 Dopamine Receptor: qHTS | hit rate 3.2% among 360,000 | AID 504652, 2011 | activity change, negative = inhibition, % at 10 µM | HEK293 TREx D1 cells, calcium flux, dopamine EC80; stronger effect = lower value; in the data active means activity change below about -30%; further: on the % scale 0 is the no-effect control and ±100 the full control effect
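Allosteric or orthosteric antagonism assessed as attenuation of the calcium response to EC80 dopamine, added 180 s after compound, in induced HEK293 Trex D1 cells loaded with no-wash calcium dye.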
* = called active by the depositor; ? = inconclusive; · = no result given. Unless noted, no stated cut-off is given here; in the data, active means activation above about 30%; inactive means the rest.

SMILES	Glioma ERSR ind	D1 ag	TRHR enhancer	TRHR agonist	D1 PAM	D1 antag
CCOc1ccc(C(=O)Nc2cccc(-c3nc4cc(Cl)cc(Cl)c4o3)c2)cc1	-2%	0	35*	0	-2	6
O=S1(=O)CCOC[C@H](CC2CCCCC2)N1Cc1ccc(Cl)cc1	-6%	2	2	0	-6	11
COc1cc(/C=C(\C#N)c2ccccn2)ccc1OCc1ccccc1Cl	-1%	10	2	2	1	13
CCC(=O)Nc1ccc2c(c1)C(=O)N(C1CCCCC1)C2=O	1%	4	7	-1	-2	14
CCN1C=C(Cc2ccccc2C)C2=C(C1)C(c1ccccc1C)C(C#N)=C(N)O2 (configuration not stated)	-7%	2	7	-1	-7	-5
Cc1cccc(OCCC(=O)NCC(=O)Nc2c(C)cccc2C)c1	-3%	0	31*	0	-5	3
Brc1ccc(CNCCCSc2nnnn2-c2ccccc2)cc1	·	95*	0	1	1	-4
c1ccc(-c2cncnc2)cc1	-4%	2	-7	1	2	-32*
O=C1CC(c2cccs2)Sc2nc3ccccc3n21 (configuration not stated)	3%	-2	-12	-1	7	-11
Cc1cccc(NC(=S)NCCc2ccccc2)c1C	0%	-2	0	0	-9	9
COc1ccc(C(=O)NCCS(=O)(=O)NCc2ccc(F)cc2)cc1	-4%	2	0	0	-5	-31*
COCCNC(=O)CN1C(=O)COc2ccc(S(=O)(=O)N3CCCC3)cc21	-3%	2	33*	0	-1	22
CCOc1cc(/C=C2\SC(=S)N(Nc3ccccc3)C2=O)ccc1O	5%	40*	-2	35*	-6	-47*
CCOC(=O)C(CCCCCOc1ccccc1[N+](=O)[O-])C(=O)OCC	-3%	17	-8	0	-8	-29
Cc1c(C(=O)N2CCN(CCc3ccccc3)CC2)oc2ccccc12	0%	2	-2	0	-3	-32*
Cc1ccc(C)c(CN2CCC(CNC(=O)Nc3ccc(Cl)cc3)CC2)c1	4%	23	7	2	-21	-33*
O=C(NCCc1csc(-c2ccccc2)n1)c1cccs1	1%	5	-8	0	-17	-60*
NC(N)=Nc1ccc(Cl)cc1	-4%	·	·	·	·	·
O=C(NCc1ccccc1Cl)c1ccc(CS(=O)(=O)c2ccccc2)o1	-7%	15	-5	2	-2	-14
OC(CNC1CCCC1)COc1ccccc1Br (configuration not stated)	-1%	13	8	-1	-8	-36*
Cc1ccc(C(=O)NCC(c2ccco2)N2CCc3ccccc32)cc1C (configuration not stated)	-5%	3	-7	1	-3	3
CCCCCCCC(=O)NNC(=O)Cc1ccccc1	-1%	2	-4	0	-1	-54*
O=C(c1cc2c(s1)-c1ccccc1OC2)N1CCc2ccccc2C1	3%	1	-1	2	-8	-54*
Brc1ccc(CN2CCN(Cc3c[nH]c4ccccc34)CC2)cc1	-6%	15	6	3	-7	14
Cc1nn(-c2nc3ccccc3s2)c(C)c1Oc1ccccc1O	10%	25	-17	-1	-9	-60*
SMILES	Glioma ERSR ind	D1 ag	TRHR enhancer	TRHR agonist	D1 PAM	D1 antag
COc1cccc(-c2ccc(NC(=O)C3CCCN(CCCn4nc(C)cc4C)C3)cc2)c1 (configuration not stated)	5%	41*	-3	0	-7	-21
COC(=O)c1ccc(CSc2nnc3ccccn23)o1	-5%	1	-4	0	-5	-4
Cc1cccc(N2CCN(S(=O)(=O)c3c(C)[nH]c(=O)[nH]c3=O)CC2)c1C	-2%	0	0	0	-3	6
O=C(Nc1cc(F)ccc1F)N1CCN(c2ccnc3cc(Cl)ccc23)CC1	-5%	11	6	-1	-13	-19
COc1ccc(CCNc2ccc(S(=O)(=O)N3CCN(C)CC3)cc2[N+](=O)[O-])cc1	-2%	11	6	-1	-3	-32*
OC(COc1ccc(CNCCc2ccc(C(F)(F)F)cc2)cc1)CN1CCCCC1 (configuration not stated)	-14%	35*	5	5	-3	-38*
CC(C)C(=O)N1CCN(c2ccccc2NC(=O)COc2ccccc2)CC1	0%	1	-3	1	1	-7
COC(=O)CSc1cccc2c1C(=O)CC2c1ccccc1 (configuration not stated)	7%	7	-6	-1	-5	-33*
COc1ccc(/C=C(\NC(=O)c2ccccc2)C(=O)N2CCCCC2)cc1OC	-1%	7	1	1	-5	-3
Cc1nc(SCC(=O)c2ccc(F)cc2)n[nH]1	-3%	4	-8	-1	-1	-2
Cc1cc(C)c2oc(C(=O)NCc3ccccc3)cc(=O)c2c1	-2%	1	-13	-1	4	-12
Nc1nc2nccc(-c3cccnc3)n2n1	5%	3	-1	1	0	-6
CC(NC(=O)COC(=O)c1cc(NS(=O)(=O)c2ccc(Cl)c([N+](=O)[O-])c2)ccc1O)C1CC2CCC1C2 (configuration not stated)	?	7	-13	0	-7	-31*
Cc1cccc(NS(=O)(=O)c2ccc3[nH]c(=O)cc(C(=O)OC(C)C(=O)Nc4ccc([N+](=O)[O-])cc4)c3c2)c1 (configuration not stated)	0%	2	-3	-1	0	-6
CO/N=C/CC(=O)Nc1ccc(F)cc1F	0%	0	2	0	0	25

Compound activity as filed in PubChem.
